# Where a chain is given by its changes, count along the chain named. Over roughly 24,000 sequences, “enrichment r” has its median near 0.99; the highest 2% begin near 3.7. This is one part of a sample in which the highest values are shown more often than they occur.
# T1: UNK ZnF1-3 (human, UniProt Q9C0B0 31-174)
# T1 sequence: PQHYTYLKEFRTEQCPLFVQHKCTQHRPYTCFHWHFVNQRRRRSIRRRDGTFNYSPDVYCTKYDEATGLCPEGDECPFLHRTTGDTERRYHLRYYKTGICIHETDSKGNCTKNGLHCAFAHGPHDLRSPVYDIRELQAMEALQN
# B1: chr1:185277986:185277987:-_ENSG00000116679_ENST00000392007|hu_mus|FALSE|FALSE (ssRNA)
# RNA: GGGAGUUCUACAGUCCGACGAUCCUGCUUGACUCGGUCCAUCUUCAGCUUCUUGGCUGCAGAAUAAACAUCUUUUACUAAUUCCUUAUCAGCUUUCAACUGAGCCGUGUAUGCAUAAUUCAGCAAGACUUCAACAGCUUCUGGCAACAGAGGAUUGAGCAUCA
# B2: chr15:80390846:80390847:+_ENSG00000086666_ENST00000559775|hu_hu|FALSE|FALSE (ssRNA)
# RNA: GGGAGUUCUACAGUCCGACGAUCCUGUCCUGUAUCUUGAGACAGACAUUAGCUUUCUGCCUUCCCUAUUCUCAUAAGCAGCUACUUAAAAGUUUUGAAUUUUAUGCAAGAAAACAUUUUAAAGCCUUCUGUGUUUUACUGCAGCAACAGAGGAUUGAGCAUCA
# B3: chr4:54876292:54876293:-_ENSG00000109220_ENST00000263921|perfect_dup|motif|central (ssRNA)
# RNA: GGGAGUUCUACAGUCCGACGAUCCUAUAAAUAAAGUAAAUGCUAAUCUGGUCGAAAAAUCGGUGUCUUUGGUAAAAAUUCGGUGAGGAUGACAUAUUCCAUCAUGUUAUUCGUUUCACAUUUCCUUUUGCUCAGUCUCCAAUGCAACAGAGGAUUGAGCAUCA
# B4: chr13:100194382:100194383:-_ENSMUSG00000052727_ENSMUST00000064762|mus_mus|motif|central (ssRNA)
# RNA: GGGAGUUCUACAGUCCGACGAUCUCCUGUAAAUGAAAACAUUUGUUAAAAAGUUCAUCUAUGAAAAGUUCUCGAGUAGCGGAAAAAAAAAAAAAAAAAAAAAAAAAUCUUCUGUACAUGUGUUCCCAUGUGUUGAAAUUAAUGCAACAGAGGAUUGAGCAUCA
# B5: chr13:100194382:100194383:-_ENSMUSG00000052727_ENSMUST00000064762|mus_hu|FALSE|FALSE (ssRNA)
# RNA: GGGAGUUCUACAGUCCGACGAUCUCCUGUAAAUGAAAACAUUUGUUAAAAAGUUCAUCUAUGAAAAGUUCUCACAUAUCUUAAAAAAAAAAUUCUUCUGUACACUUGUUCCCAUAAUUAUGUUGAAAUUAAUGGAAAAUUUAACAACAGAGGAUUGAGCAUCA
# B6: chr13:100194382:100194383:-_ENSMUSG00000052727_ENSMUST00000064762|mus_mus|FALSE|FALSE (ssRNA)
# RNA: B4 RNA with G80U, G81A
# B7: chr11:57926588:57926589:+_ENSMUSG00000020515_ENSMUST00000020822|mus_hu|FALSE|FALSE (ssRNA)
# RNA: GGGAGUUCUACAGUCCGACGAUCGUCAAUCCCUUCCUCUUCAUGCUUCUGAAACUGUAGUCCUGAGUUAGCAAGGAGAUCUAUGGAAUCCUGGGAGUACAUGUCCUCUGUAAGGUUAAAUUUGAAAUUGAACUGCCAAGUAUUCAACAGAGGAUUGAGCAUCA
# B8: 53612100_53613521_5214_CDS_ENSG00000086758_ENST00000262854|human|control|control (ssRNA)
# RNA: GGGAGUUCUACAGUCCGACGAUCAGAGCGAUCAUCAAACCAGCGCCAGUUGUUGCUGUUGGAUUGCAGGUACUUAGUCAUCUGGGCUCUCCUUUUUGAGGAGAUGGCUGUCUUUUCAUAGAAAUCAAUCAGGAGCAACACUGGCAACAGAGGAUUGAGCAUCA
# B9: chr1:163117127:163117128:-_ENSG00000143248_ENST00000313961|hu_hu|motif|central (ssRNA)
# RNA: GGGAGUUCUACAGUCCGACGAUCGCAGGGUUAUUAUGGAGGAAAUAACUCACAGGAUGAUUUCAUAGCCUGGCUAAAUUACGGCUUGAUUAACUCCUGAUAAAACUCAGAGCGCACAAAGCGAGGCAGAGAAUCCUUUUCCAUCAACAGAGGAUUGAGCAUCA
# B10: chr7:140404665:140404666:+_ENSG00000090266_ENST00000247866|hu_hu|hu_hu_hu_mus_False|28_98 (ssRNA)
# RNA: GGGAGUUCUACAGUCCGACGAUCUGCUCCUACUCGUAGGCUGAGUCUACAGUGUCAGUCCUCGUCAUCAGGAGGGAUUCCCAGUUCUUCAUCUGUCCACUGUGAAGGAUCAGGAUAUGAAAAGUGACCCAGCACAGCAUCCGACAACAGAGGAUUGAGCAUCA
# B11: chr9:34402745:34402746:-_ENSG00000164970_ENST00000297620|hu_hu|motif|central (ssRNA)
# RNA: GGGAGUUCUACAGUCCGACGAUCGGGGACGACCAGCCUUGUUCGGGCCAUGACAUUGUUCUUCUUGGGUUGCUGGUUGACAGGGCGGCCCAUGCUGCCAUUCUUCAGGGAGCCCUUCCGGGCCAGCUCCCGCUGCUUCUCCUCCAACAGAGGAUUGAGCAUCA
# B12: chr2:153237265:153237266:-_ENSMUSG00000061411_ENSMUST00000109784|mus_mus|mus_mus_mus_hu_False|1_108 (ssRNA)
# RNA: GGGAGUUCUACAGUCCGACGAUCAAAAAAAAGAAAAAAAAAGUGUCCUUGUGCCCAAAGUCUCAGGUGCUUGGAGUGUGGCUAGAAACAGCUCUUUUGGAUCCCACCUCUUUCAAAAACAAAAUGUACCAACUGGUAGGCAGGCAACAGAGGAUUGAGCAUCA
# B13: chr2:153237265:153237266:-_ENSMUSG00000061411_ENSMUST00000109784|mus_mus|mus_mus_mus_hu_False|1_98 (ssRNA)
# RNA: B12 RNA with G32A, A37G
# B14: chr2:153237265:153237266:-_ENSMUSG00000061411_ENSMUST00000109784|mus_mus|mus_mus_mus_hu_False|98_98 (ssRNA)
# RNA: B12 RNA with G32A, A37G, A137G, G138A, C140G, A141C, G142A
# Biological target: T1, UNK ZnF1-3
# Assay: nsRBNS (natural sequence RNA bind-n-seq); RBNS binding buffer (assumed for nsRBNS): 25 mM Tris pH 7.5, 150 mM KCl, 3 mM MgCl2, 0.01% Triton X-100, 500 ug/ml BSA, 20 U/ml SUPERase-In, 4 C; UNK is unkempt and MSI1 is Musashi-1; names of the RNAs are library labels; protein concentration not given here; high values mean tight binding
row,Binder,binding signal [enrichment R]
1,B1,0.806
2,B2,0.755
3,B3,1.46
4,B4,5.84
5,B5,1.06
6,B6,5.73
7,B7,1.01
8,B8,1.05
9,B9,1.52
10,B10,0.773
11,B11,0.859
12,B12,4.2
13,B13,4.8
14,B14,3.61
